# Compound activity deposited in PubChem BioAssay by National Center for Advancing Translational Sciences (NCATS).
# FLuc counter – firefly luciferase modulation, counter-screen for miR-21 project; actives 6.9% (n = 360,000); Potency, µM (top dose mostly 57.5 µM), without a hit: at the highest dose activity change, negative = inhibition, usual class: inhibitors; P08659; purified FLuc, Km substrates, luminescence inhibition;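 also: plate controls were vehicle for no effect and reference inhibitor for full effect; nearly all actives have a fitted effect of over 55% in size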
# Target sequence (P08659 whole entry, looked up): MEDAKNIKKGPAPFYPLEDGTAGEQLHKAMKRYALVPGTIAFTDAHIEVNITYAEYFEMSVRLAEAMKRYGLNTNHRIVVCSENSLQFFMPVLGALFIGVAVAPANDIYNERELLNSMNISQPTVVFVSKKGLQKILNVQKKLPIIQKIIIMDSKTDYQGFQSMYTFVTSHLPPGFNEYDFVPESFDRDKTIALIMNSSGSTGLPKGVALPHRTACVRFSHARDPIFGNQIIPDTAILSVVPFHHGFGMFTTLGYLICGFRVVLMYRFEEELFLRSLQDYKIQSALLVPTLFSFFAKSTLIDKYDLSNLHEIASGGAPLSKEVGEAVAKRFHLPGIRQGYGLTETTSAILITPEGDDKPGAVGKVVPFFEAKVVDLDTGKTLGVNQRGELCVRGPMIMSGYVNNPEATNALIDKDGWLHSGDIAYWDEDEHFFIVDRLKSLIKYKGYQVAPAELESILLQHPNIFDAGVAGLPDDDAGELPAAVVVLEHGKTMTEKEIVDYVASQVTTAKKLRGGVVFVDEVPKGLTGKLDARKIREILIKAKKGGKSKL
#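 Purified P. pyralis luciferase (10nM final) with 10uM D-luciferin and 10uM ATP (Km levels) in 50mM Tris acetate pH 7.5, 10mM Mg acetate, 0.01% Tween-20, 0.05% BSA; qHTS 6-point titration, ~60 µM downward; luminescence read.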
# SMN2 splice enh – increases expression of the SMN2 splice variant. Potency, µM (top dose mostly 46.1 µM), inactives show at the highest dose activity change, positive = activation, most hits filed as activators. HEK293 SMN2-luciferase splicing reporter, luminescence, 30-36 h. actives 2.8% (n = 210,000). AID 1458; also: % of control where 0% means no effect; nearly all actives have a fitted effect of over 55% in size
#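 HEK293 cells carry an SMN2 minigene-luciferase reporter in which exon 7 inclusion puts luciferase in frame. Cells were seeded at 2000 cells/well, attached for 10-12 hours, then exposed to compounds for 30-36 hours at 37C before ONE-Glo luminescence.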
# NPC1 prom act – activates the NPC1 promoter | Huh7 NPC1 promoter luciferase reporter, 24 h | Potency, µM (highest dose often 9.22 µM), for the others: top-dose activation, hits mostly activators | actives 2.4% (n = 320,000); also: % of control where 0% means no effect; nearly all actives have a fitted effect of over 60% in size
#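 Cells: Huh7 expressing luciferase under the NPC1 promoter, 1500/well. Seeded 2 h, compound added, incubated 24 h at 37 °C. Luciferase reagent, 10 min ambient, then luminescence.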
# ELG1 genotox – inducers of genotoxicity in HEK293T ELG1-luciferase cells; HEK293T ELG1-luciferase reporter, luminescence, 16 h; Potency, µM (top dose mostly 46 µM), for inactives: at the highest dose activity change, positive = activation, actives largely listed as activators; actives 1.3% (n = 330,000); AID 504466; also: % of control where 0% means no effect; nearly all actives have a fitted effect of over 60% in size
#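 HEK293T cells expressing luciferase-tagged ELG1 were treated with compound or DMSO for 16 hr at 37°C. Luciferase activity was then read after 30 min with ONE-Glo at room temperature; rising signal flags genetic stress.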
# Rab9 prom act – Rab9 promoter activation. actives 2.8% (n = 320,000). Potency, µM (doses to about 9.22 µM), for inactives: at the top dose activation, negative = inhibition, most hits filed as activators. Huh7 Rab9 promoter-luciferase reporter, luminescence, 24 h; also: % of control where 0% means no effect; nearly all actives have a fitted effect of over 60% in size
#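 Luminescence from Amplite-detected luciferase (10 minutes, ambient) reports Rab9 promoter activation. Before that, stable Rab9-luciferase Huh7 cells (1500/well, reduced-serum OP-MEM I plus 10% FBS) were exposed to compound for 24 hours at 37C.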
# ELG1 repair inh – blocks ELG1-dependent DNA repair in HEK293T cells; HEK293T ELG1-luciferase reporter, luminescence, 16 h; DNA damage induced by 5-fluorouridine; Potency, µM (doses to about 46.1 µM), for the others: at the highest dose activity change, negative = inhibition, most hits filed as inhibitors; actives 2.3% (n = 330,000); AID 504467; also: % is scaled to controls: 0 for no effect and ±100 for the full control effect; nearly all actives have a fitted effect of over 55% in size
#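 5-Fluorouridine DNA damage + compound/DMSO, 2,000 cells/well, 16 h, 37 °C/5% CO2. ONE-Glo, 30 min RT, luminescence. Readout = decrease in reporter signal.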
# Numbers without * were called inactive; ? = inconclusive; / = not tested or not shown; [ ] = another dose, or the depositor's remark. Compounds with a hit are over-represented: about 9.4% of the library has one in this group of screens. Calls follow the shape of the dose curve; as a rule, active = well fitted curve in the direction sought with a large enough effect; inconclusive = small, poorly fitted or top-dose-only effect, or another doubt; inactive = no such curve, though single readings can be large; an effect the other way counts as inactive or inconclusive. Potency is read from the fitted curve at half-maximal effect.
SMILES,FLuc counter,SMN2 splice enh,NPC1 prom act,ELG1 genotox,Rab9 prom act,ELG1 repair inh
ClC(Cl)c1ccccc1,/,-2%,/,/,/,/
CCC(=Nc1ccc(OC)cc1OC)c1c(O)n(C2CCCCC2)c(=O)[nH]c1=O,-4%,-17%,4%,2%,1%,18µM*
Nc1ccc(Cl)cc1N,/,7.1µM*,/,/,/,/
Cn1c(O)c(C2=NN(C(=O)CCl)C(c3ccccc3)C2)c(=O)n(C)c1=O (configuration not stated),?,/,-6%,-5%,2%,3%
O=C1NC(=S)N(C2CC2)C(=O)/C1=C/c1ccc2c(c1)CCN2CCCCl,19µM*,-21%,0%,?,-1%,28%
CCc1ccc(N2C(=O)NC(=O)/C(=C\c3cccn3CCOc3ccc(C(C)C)cc3)C2=O)cc1,-1%,-65%,-11%,10µM*,?,?
COc1cc2cc(c1Cl)N(C)C(=O)C[C@H](OC(=O)C(C)C)[C@]1(C)O[C@@H]1[C@@H](C)[C@H]1C[C@](O)(NC(=O)O1)[C@@H](OC)/C=C\C=C(\C)C2,/,-23%[9.22 µM],/,/,/,/
C[C@@H]1O[C@@H](O[C@H]2C[C@@H](O)[C@]3(CO)[C@H]4[C@H](O)C[C@]5(C)[C@@H]([C@@H]6COC(=O)C6)CC[C@]5(O)[C@@H]4CC[C@]3(O)C2)[C@H](O)[C@H](O)[C@H]1O,/,-94%,/,/,/,/
O=C1NC(=O)C(=Cc2ccc(-c3ccc(F)cc3O)o2)C(=O)N1,13µM*,/,-2%,1%,-2%,?
O=C(N1CCOCC1)C1(c2ccccc2)CCNCC1,/,-13%[9.22 µM],/,/,/,/
O=C(O)[C@@H](O)[C@@H](O)C1[O][Sb][O][C@@H]1CO (some centres not stated),/,-10%[9.22 µM],/,/,/,/
CCOP(=S)(OCC)SCSC(C)(C)C,/,-3%,/,/,/,/
c1ccc(N=Nc2ccccc2)cc1,/,4%,/,/,/,/
O=C(COC(=O)Cc1ccccc1)Nc1ccc(SC(F)F)cc1,19µM*,14%,-6%,3%,-5%,6%
O=C(CCCCCCCCCCC(=O)NCc1cccnc1)NCc1cccnc1,-3%,/,-1%,-1%,-10%,3.7µM*
O=C(c1ccccc1)C(CN1CCCC1)c1ccccc1 (configuration not stated),-2%,-91%,-18%,-12%,-35%,18µM*
CNc1ccc2nc3ccccc3[n+](C)c2c1,17µM*,/,-43%,-6%,-22%[1.84 µM],1.6µM*
COc1ccc(-c2nc3ccccc3c(=O)n2-c2ccc(OC)cc2)cc1,-8%,/,0%,-2%,-4%,-22%
O=C(CSc1nnc(NC(=O)c2ccccc2[N+](=O)[O-])s1)NCc1ccco1,13µM*,/,2%,13%,19%,3%
OC(c1ccccc1)(c1ccccc1)C1CCCN1 (configuration not stated),12µM*,19%,-37%,?,3.2µM*,?
C=C(C)C(=O)OCC1CO1 (configuration not stated),/,11%,/,/,/,/
ClCC(Cl)CCl,/,-1%,/,/,/,/
Clc1ccccc1Nc1ncnc(-n2cccc2)n1,7.6µM*,?,2.8µM*,?,3.5µM*,?
O=C(O)c1cn(Cc2ccccc2)nc1-c1ccccc1,-15%,-11%,-1%,-3%,0%,1%
COC(=O)c1ccc(NC(=O)CSc2nc3ccc(N4C(=O)C5C6C=CC(C6)C5C4=O)cc3s2)cc1 (configuration not stated),13µM*,-104%,-4%,-13%,-8%,13µM*
CCC#N,/,-4%,/,/,/,/
CCC(=Nc1ccc(Cc2ccncc2)cc1)c1c(O)n(C)c(=O)n(C)c1=O,0%,-55%,-20%,-12%,-13%,7.3µM*
O=C(NCC(c1cccnc1)N1CCOCC1)Oc1ccccc1 (configuration not stated),15µM*,14µM*,20%,?,?,?
c1ccc(CCN2CCOCC2)nc1,/,-20%[9.22 µM],/,/,/,/
